Records with an inconclusive call do not appear. The source made the active and inactive calls. Unless noted, the call rests on the fitted dose curve; in most records, active means well fitted curve in the direction sought with a large enough effect in the repeat runs; inconclusive means weak or mixed curves; inactive means no such curve, though single readings can be large; an effect the other way counts as inactive or inconclusive.
How the values were obtained:
[1] = qHTS assay to identify small molecule antagonists of the estrogen receptor alpha (ER-alpha) signaling pathway using the BG1 cell line in the presence of 0.1 nM 17-beta-estradiol - cell viability counter screen (AID 1259241); further: nearly all actives have a fitted effect of over 40% in size
How it was run: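 CellTiter-Fluor read (30 min, 37C) on ER-alpha/ERE-luc VM7Luc4E2 cells; 22 hr compound treatment; agonist 0.1 nM E2 final; same-well multiplex.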

[2] = qHTS assay to identify small molecule antagonists of the androgen receptor (AR) signaling pathway using the MDA cell line in the presence of 0.5 nM R1881 - cell viability counter screen (AID 1259242); further: nearly all actives have a fitted effect of over 45% in size
How it was run: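 Live-cell protease fluorescence, CellTiter-Fluor, 30 min at 37C. Cells: MDA-kb2, 3,000/well, preincubated 5 hr. Compounds plus 0.5 nM R1881 final, 16 hr, 37C, 0% CO2.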

[3] = target: Estrogen receptor (Homo sapiens) (UniProt P03372); experiment: qHTS assay to identify small molecule antagonists of the estrogen receptor alpha (ER-alpha) signaling pathway using the BG1 cell line in the presence of 0.1 nM 17-beta-estradiol (AID 1259244); further: nearly all actives have a fitted effect of over 50% in size
How it was run: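 Luminescence after ONE-Glo (30 min, room temperature) measured ERE-luciferase activity in VM7Luc4E2 cells treated 22 h with compound and 0.1 nM final 17beta-estradiol as stimulator.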

[4] = qHTS assay to identify small molecule HDAC inhibitors (AID 1259364); further: potency means the concentration at half of the fitted maximal effect;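 further: wild-type HCT-116 cells with endogenous class I/II HDAC activity; nearly all actives have a fitted effect of over 45% in size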; on activity change, negative = inhibition: top concentration of the series differs between compounds
How it was run: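 HCT-116 (wild type), 1,500 cells/well, overnight; compound 2 hr 37C 5% CO2; HDAC-Glo I/II reagent 30 min RT; luminescence readout.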

[5] = qHTS assay to identify small molecule HDAC inhibitors - cell viability counter screen (AID 1259365); further: series mostly up to about 92 µM; nearly all actives have a fitted effect of over 50% in size
How it was run: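 To flag cytotoxic hits, 1,500 wild-type HCT-116 cells per well, plated the day before, receive test compounds for 2hr at 37 C before CellTiter-Glo reagent and a luminescence read.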

[6] = qHTS assay to identify small molecule agonists of the sonic hedgehog signaling (Shh) pathway - cell viability counter screen (AID 1259366); further: nearly all actives have a fitted effect of over 50% in size
How it was run: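 Fluorescence from CellTiter-Fluor reports live cells in this counter screen. NIH/3T3-derived Gli1-Luc reporter cells receive test compounds for 24hr at 37C; reagent goes in at 23hr.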

[7] = qHTS assay to identify small molecule antagonists of the sonic hedgehog signaling (Shh) pathway - cell viability counter screen (AID 1259367); further: nearly all actives have a fitted effect of over 55% in size
How it was run: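 Conditioned medium drove Shh signaling in 3T3 Gli1-Luc cells exposed to compounds at 37C and 5% CO2. Viability was determined from CellTiter-Fluor fluorescence, with reagent incubated 1 hr after 23 hr of treatment.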

[8] = qHTS assay to identify small molecule agonists of the sonic hedgehog signaling (Shh) pathway (AID 1259368; calls by dose curve;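 further: NIH/3T3-derived 3T3Gli1-Luc cells carrying a stable Gli1-driven firefly luciferase reporter; series mostly up to about 92 µM; nearly all actives have a fitted effect of over 15% in size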)
How it was run: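 Read-out: firefly luciferase luminescence from a Gli1 response element reporter stably integrated in NIH/3T3-derived 3T3Gli1-Luc cells, measured 30 min at room temperature after reagent addition. Compound exposure lasted 24 hr at 37 C, 5% CO2.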

[9] = qHTS assay to identify small molecule antagonists of the sonic hedgehog signaling (Shh) pathway (AID 1259369; calls by dose curve; further: nearly all actives have a fitted effect of over 45% in size)
How it was run: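 Luminescence readout: firefly Luc under Gli1 response element in 3T3Gli1-Luc cells (NIH/3T3 clone). Antagonist mode, stimulation by conditioned medium; compound exposure 24hr at 37 C, 5% CO2.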

[10] = qHTS assay to identify small molecule agonists of the androgen receptor (AR) signaling pathway in the presence of an antagonist - cell viability counter screen (AID 1259379);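 further: MDA-kb2 human breast cancer cells carrying an MMTV luciferase reporter; series mostly up to about 92 µM; nearly all actives have a fitted effect of over 25% in size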
How it was run: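 Viability counter screen: CellTiter-Fluor fluorescence, measured in the same wells as the luciferase read-out. MDA-kb2 cells, 3,000/well, with nilutamide at 3.0uM final and compounds at 15 concentrations, 16 hr at 37C, 0% CO2.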

[11] = qHTS assay to identify small molecule agonists of the estrogen receptor beta (ER-beta) signaling pathway - cell viability counter screen (AID 1259380); further: nearly all actives have a fitted effect of over 30% in size
How it was run: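 Luminescence read-out (CellTiter-Glo, 30 min, room temp) taken in the same wells as the beta-lactamase reporter assay; ER-beta-UAS-bla HEK293T cells exposed to DMSO-dissolved compounds for 16 hr at 37C in 2% charcoal-stripped FBS medium.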

[12] = qHTS assay to identify small molecule antagonists of the estrogen receptor beta (ER-beta) signaling pathway - cell viability counter screen (AID 1259382); further: series mostly up to about 92 µM; nearly all actives have a fitted effect of over 55% in size
How it was run: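 Luminescent ATP read-out (CellTiter-Glo, 30 min, RT) taken in the same wells as the bla reporter assay. HEK293T ER-beta-UAS-bla cells in 2% charcoal-stripped FBS were exposed to compounds with 1nM E2 for 16 hr at 37C.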

[13] = target: Estrogen receptor (Homo sapiens) (UniProt P03372); experiment: qHTS assay to identify small molecule agonists of the estrogen receptor alpha (ER-alpha) signaling pathway in the presence of an antagonist (AID 1259383; calls by dose curve; further: top concentration of the series differs between compounds; nearly all actives have a fitted effect of over 15% in size)
How it was run: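 Luciferase luminescence (ONE-Glo, 30min at room temperature) measured in VM7Luc4E2 cells after 22hr compound exposure at 15 concentrations, with 10.0nM ICI-182,780 final present; cells express endogenous ER-alpha and carry four EREs upstream of luciferase.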

[14] = qHTS assay to identify small molecule agonists or antagonists of the thyroid stimulating hormone receptor (TSHR) signaling pathway - wild type cell line counter screen (AID 1259384; calls by dose curve)
How it was run: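 Wild-type HEK293 cells were plated 18 h at 37 C/5% CO2, pin-dosed with compound plus Ro20-1724 medium, held 30 min at room temperature, then given cAMP-d2 and anti-cAMP-cryptate; fluorescence was read after 1 h. Fifteen concentrations, triplicate.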

[15] = target: Thyrotropin receptor (Homo sapiens) (UniProt P16473); experiment: qHTS assay to identify small molecule antagonists of the thyroid stimulating hormone receptor (TSHR) signaling pathway (AID 1259385; calls by dose curve; further: nearly all actives have a fitted effect of over 20% in size)
How it was run: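 TSHR-HEK293 cells were plated and held 18 h at 37C/5% CO2, then given compound plus Ro20-1724 and stimulated with TSH at 1.5 ng/mL final. After 30 min at room temperature, cAMP was detected with cAMP-d2/anti-cAMP-cryptate (1 h) by fluorescence.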

[16] = target: Estrogen receptor beta (Homo sapiens) (UniProt Q92731); experiment: qHTS assay to identify small molecule agonists of the estrogen receptor beta (ER-beta) signaling pathway (AID 1259377; active means well fitted activation curve with a large enough effect in the signal ratio in the repeat runs, not every such curve was filed as active; the % refers to the signal ratio)
How it was run: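 Screening used GripTite ER-beta-UAS-bla cells held in 2% charcoal-stripped FBS medium. After overnight (16 hr) compound incubation at 37C, beta-lactamase activity was detected with a FRET substrate by fluorescence.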

[17] = target: Estrogen receptor beta (Homo sapiens) (UniProt Q92731); experiment: qHTS assay to identify small molecule antagonists of the estrogen receptor beta (ER-beta) signaling pathway (AID 1259378; active means well fitted inhibition curve with a large enough effect in the signal ratio in the repeat runs, not every such curve was filed as active; the % refers to the signal ratio)
How it was run: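 ER-beta-UAS-bla HEK293T (GripTite) cells in 2% charcoal-stripped FBS medium were preincubated 6 hr at 37C, dosed with compound, then stimulated with 1 nM E2 (final) for 16 hr; beta-lactamase reporter read by B/G FRET fluorescence after 2 hr substrate loading.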

[18] = qHTS assay to identify small molecule phospholipidosis (PLD) inducers (AID 1259344; active means well fitted curve in the direction sought with a large enough effect; an effect the other way counts as inactive or inconclusive)
How it was run: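 After 4 h attachment on collagen I, HepG2 cells were dosed with compound alongside LipidTOX Red, kept 24 h at 37 C, fixed, and imaged for lamellar phospholipid pits.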
On the % scale 0 is the no-effect control and ±100 the full control effect.

Sequence of Estrogen receptor (Homo sapiens) (P03372 whole entry, looked up): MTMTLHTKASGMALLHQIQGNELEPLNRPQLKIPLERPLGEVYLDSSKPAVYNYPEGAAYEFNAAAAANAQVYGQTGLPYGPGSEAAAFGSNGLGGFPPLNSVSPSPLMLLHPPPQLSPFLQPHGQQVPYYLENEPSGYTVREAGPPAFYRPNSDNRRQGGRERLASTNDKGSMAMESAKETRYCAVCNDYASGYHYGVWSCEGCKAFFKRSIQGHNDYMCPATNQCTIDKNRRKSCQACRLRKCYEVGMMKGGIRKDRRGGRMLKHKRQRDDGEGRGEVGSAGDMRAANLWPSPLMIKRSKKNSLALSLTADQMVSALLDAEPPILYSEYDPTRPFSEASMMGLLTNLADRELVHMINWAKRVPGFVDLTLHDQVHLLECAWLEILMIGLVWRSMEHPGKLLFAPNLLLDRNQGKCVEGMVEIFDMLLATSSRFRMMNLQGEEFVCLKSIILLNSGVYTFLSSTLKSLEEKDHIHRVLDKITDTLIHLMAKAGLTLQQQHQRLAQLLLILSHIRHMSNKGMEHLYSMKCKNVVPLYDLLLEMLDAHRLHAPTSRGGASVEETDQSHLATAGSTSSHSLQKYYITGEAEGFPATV
Sequence of Thyrotropin receptor (Homo sapiens) (P16473 whole entry, looked up): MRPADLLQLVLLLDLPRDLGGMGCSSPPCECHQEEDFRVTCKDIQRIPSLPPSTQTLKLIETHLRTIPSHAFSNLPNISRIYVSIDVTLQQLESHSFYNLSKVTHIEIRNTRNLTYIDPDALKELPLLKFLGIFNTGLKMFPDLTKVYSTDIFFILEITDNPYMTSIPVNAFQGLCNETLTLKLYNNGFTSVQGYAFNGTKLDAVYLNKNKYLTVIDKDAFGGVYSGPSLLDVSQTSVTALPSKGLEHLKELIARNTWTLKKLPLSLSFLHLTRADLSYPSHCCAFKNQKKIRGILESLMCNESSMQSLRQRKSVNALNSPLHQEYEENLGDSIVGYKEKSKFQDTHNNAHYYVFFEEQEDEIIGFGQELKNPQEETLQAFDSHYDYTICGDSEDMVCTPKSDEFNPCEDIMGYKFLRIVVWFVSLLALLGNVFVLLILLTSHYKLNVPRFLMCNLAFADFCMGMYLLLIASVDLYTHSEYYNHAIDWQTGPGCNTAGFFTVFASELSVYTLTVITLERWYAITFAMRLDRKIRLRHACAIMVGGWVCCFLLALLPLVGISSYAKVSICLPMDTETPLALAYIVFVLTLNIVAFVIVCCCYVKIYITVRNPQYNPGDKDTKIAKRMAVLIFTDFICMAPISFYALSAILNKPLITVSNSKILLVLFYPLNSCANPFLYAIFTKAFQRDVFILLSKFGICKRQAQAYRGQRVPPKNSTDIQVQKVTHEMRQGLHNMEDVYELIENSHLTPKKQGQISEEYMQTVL
Sequence of Estrogen receptor beta (Homo sapiens) (Q92731 whole entry, looked up): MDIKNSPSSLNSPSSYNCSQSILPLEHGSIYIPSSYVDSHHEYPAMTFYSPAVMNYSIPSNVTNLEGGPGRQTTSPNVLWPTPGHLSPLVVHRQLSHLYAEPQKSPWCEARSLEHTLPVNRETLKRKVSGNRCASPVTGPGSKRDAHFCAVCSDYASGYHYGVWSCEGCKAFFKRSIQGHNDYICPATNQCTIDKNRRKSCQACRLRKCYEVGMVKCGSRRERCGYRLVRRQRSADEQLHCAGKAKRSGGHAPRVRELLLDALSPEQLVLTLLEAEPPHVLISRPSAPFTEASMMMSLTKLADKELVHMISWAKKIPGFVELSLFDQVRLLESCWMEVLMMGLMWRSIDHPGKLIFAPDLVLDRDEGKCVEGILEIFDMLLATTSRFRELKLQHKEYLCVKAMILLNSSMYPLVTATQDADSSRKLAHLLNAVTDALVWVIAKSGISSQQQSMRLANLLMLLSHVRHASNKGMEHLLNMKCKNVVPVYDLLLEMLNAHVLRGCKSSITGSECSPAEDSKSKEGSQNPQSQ

CCCCOCCOC(=O)COc1nc(Cl)c(Cl)cc1Cl
inactive: Potency [1] | outcome [2] | Potency [3] | Potency [4] | outcome [5] | Potency [6] | Potency [7] | outcome [8] | Potency [9] | Potency [10] | Potency [11] | outcome [12] | outcome [13] | outcome [14] | outcome [15]

O=C1c2ccccc2C(=O)c2cc(S(=O)(=O)O)ccc21
active: Potency [4] 2.44 µM
inactive: Potency [1] | outcome [2] | Potency [3] | outcome [5] | Potency [6] | Potency [7] | outcome [8] | Potency [9] | Potency [10] | Potency [11] | outcome [12] | outcome [13] | outcome [14] | outcome [15]

CCOC(=O)/C=C/c1ccccc1
inactive: Potency [1] | outcome [2] | Potency [3] | Potency [4] | outcome [5] | Potency [6] | Potency [7] | outcome [8] | Potency [9] | Potency [10] | Potency [11] | outcome [12] | outcome [13] | outcome [14] | outcome [15]

CC(C)CCCC(C)(C)O
inactive: Potency [1] | outcome [2] | Potency [3] | Potency [4] | outcome [5] | Potency [6] | Potency [7] | outcome [8] | Potency [9] | Potency [16] | outcome [17] | Potency [10] | Potency [11] | outcome [13] | outcome [14] | outcome [15]

CC(C)N(c1ccccc1)C(C)C
inactive: Potency [1] | outcome [2] | Potency [3] | Potency [4] | outcome [5] | Potency [6] | Potency [7] | outcome [8] | Potency [9] | Potency [16] | outcome [17] | Potency [11] | outcome [12] | outcome [13] | outcome [14] | outcome [15]

Cc1[nH]cnc1-c1ccc(Cl)cc1
inactive: Potency [1] | outcome [2] | Potency [3] | Potency [4] | outcome [5] | Potency [6] | Potency [7] | outcome [8] | Potency [9] | Potency [10] | Potency [11] | outcome [12] | outcome [13] | outcome [14] | outcome [15]

CC(C)(C)c1n[nH]c(=S)n(N)c1=O
inactive: Potency [1] | outcome [2] | Potency [3] | Potency [4] | outcome [5] | Potency [6] | Potency [7] | outcome [8] | Potency [9] | Potency [10] | Potency [11] | outcome [12] | outcome [13] | outcome [14] | outcome [15]

Nc1cccc(O)c1
inactive: Potency [1] | outcome [2] | Potency [3] | Potency [4] | outcome [5] | Potency [6] | Potency [7] | outcome [8] | Potency [9] | Potency [10] | Potency [11] | outcome [12] | outcome [13] | outcome [14] | outcome [15]

CC(C)C(=O)OCCc1ccccc1
inactive: Potency [1] | outcome [2] | Potency [3] | Potency [4] | outcome [5] | Potency [6] | Potency [7] | outcome [8] | Potency [9] | Potency [10] | Potency [11] | outcome [12] | outcome [13] | outcome [14] | outcome [15]

O=S(O)(O)=S
inactive: activity change, negative = cytotoxicity [1] 6.4% [at 8.39 µM] | viability change, negative = cytotoxic [2] -0.767% [at 8.39 µM] | activity change, negative = inhibition [3] 19% [at 8.39 µM] | activity change, negative = inhibition [4] 3.04% [at 8.39 µM] | activity change, negative = cytotoxicity [5] 0.217% [at 8.39 µM] | viability change, negative = cytotoxic [6] -0.643% [at 8.39 µM] | viability change, negative = cytotoxic [7] 1.07% [at 8.39 µM] | activity change [8] -0.163% [at 8.39 µM] | activity change, negative = inhibition [9] 0.751% [at 8.39 µM] | activity, negative = inhibition [17] 6.44% [at 8.39 µM] | activity change, negative = cytotoxicity [10] 1.18% [at 8.39 µM] | activity change, negative = cytotoxicity [11] -9.09% [at 8.39 µM] | activation [13] 0.31% [at 8.39 µM] | cAMP activity change [14] 0.958% [at 8.39 µM] | activity change, negative = inhibition [15] 2.15% [at 8.39 µM]

CCCCCCCCOS(=O)(=O)O
inactive: Potency [1] | outcome [2] | Potency [3] | Potency [4] | outcome [5] | Potency [6] | Potency [7] | outcome [8] | Potency [9] | Potency [16] | outcome [17] | Potency [11] | outcome [12] | outcome [13] | outcome [14] | outcome [15]

OCCCCC(O)CO (configuration not stated)
inactive: Potency [1] | outcome [2] | Potency [4] | outcome [5] | Potency [6] | Potency [7] | outcome [8] | Potency [9] | Potency [16] | outcome [17] | Potency [11] | outcome [12] | outcome [14] | outcome [15]

O=S(=O)(O)CCN1CCN(CCO)CC1
inactive: Potency [1] | outcome [2] | Potency [4] | outcome [5] | Potency [6] | Potency [7] | outcome [8] | Potency [9] | Potency [16] | outcome [17] | Potency [10] | Potency [11] | outcome [12] | outcome [14] | outcome [15]

CCCCNc1ccc(C(=O)OCCN(C)C)cc1
inactive: Potency [1] | outcome [2] | outcome [18] | Potency [4] | outcome [5] | Potency [6] | outcome [8] | Potency [9] | Potency [10] | Potency [11] | outcome [12] | outcome [14] | outcome [15]

O=C(OCC1(COC(=O)c2cccnc2)CCCC(COC(=O)c2cccnc2)(COC(=O)c2cccnc2)C1O)c1cccnc1
inactive: Potency [1] | outcome [2] | outcome [18] | Potency [4] | outcome [5] | outcome [8] | Potency [9] | Potency [10] | Potency [11] | outcome [12] | outcome [14] | outcome [15]

CCCC/C=C\CCCCCCCCCC=O
inactive: Potency [1] | outcome [2] | Potency [4] | outcome [5] | Potency [6] | Potency [7] | outcome [8] | Potency [9] | Potency [16] | outcome [17] | Potency [10] | Potency [11] | outcome [12] | outcome [14] | outcome [15]

CCCCC(CC)COCCO (configuration not stated)
inactive: Potency [1] | outcome [2] | Potency [3] | Potency [4] | outcome [5] | Potency [6] | outcome [8] | Potency [9] | Potency [16] | outcome [17] | Potency [11] | outcome [12] | outcome [13] | outcome [14] | outcome [15]

Reference: PubChem BioAssay (Tox21)
